Laboratory results published in PubChem BioAssay (Tox21).
Records with an inconclusive call do not appear. Calls of active or inactive are those of the source. Unless noted, calls come from the whole dose curve; as a rule, active = well fitted curve in the direction sought with a large enough effect in the repeat runs; inconclusive = weak or mixed curves; inactive = no such curve, though single readings can be large; an effect the other way counts as inactive or inconclusive.

What was measured:
[1] = target: Estrogen receptor beta (Homo sapiens) (UniProt Q92731); test: qHTS assay to identify small molecule agonists of the estrogen receptor beta (ER-beta) signaling pathway (AID 1259377; active = well fitted activation curve with a large enough effect in the signal ratio in the repeat runs, not every such curve was filed as active; the % refers to the signal ratio)
Chain of Estrogen receptor beta (Homo sapiens) (Q92731 whole entry, looked up): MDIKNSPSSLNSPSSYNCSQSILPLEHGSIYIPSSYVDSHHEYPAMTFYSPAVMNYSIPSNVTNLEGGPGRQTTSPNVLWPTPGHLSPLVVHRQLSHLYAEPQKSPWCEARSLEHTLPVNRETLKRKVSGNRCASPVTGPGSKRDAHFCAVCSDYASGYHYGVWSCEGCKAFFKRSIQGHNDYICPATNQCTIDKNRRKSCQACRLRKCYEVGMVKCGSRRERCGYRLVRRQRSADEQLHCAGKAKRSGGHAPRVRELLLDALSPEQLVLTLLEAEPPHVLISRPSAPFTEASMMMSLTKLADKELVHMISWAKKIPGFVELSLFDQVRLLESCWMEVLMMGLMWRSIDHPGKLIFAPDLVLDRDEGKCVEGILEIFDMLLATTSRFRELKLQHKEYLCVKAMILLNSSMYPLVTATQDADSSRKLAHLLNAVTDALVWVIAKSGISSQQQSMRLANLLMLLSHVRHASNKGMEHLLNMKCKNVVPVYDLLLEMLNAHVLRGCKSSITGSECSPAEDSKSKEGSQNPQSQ
Outline: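 HEK293T ER-beta-UAS-bla; 2% charcoal-stripped FBS; cells pre-incubated 6 hr, compound 16 hr, 37C/5% CO2; LiveBLAzer B/G FRET substrate 2 h RT; fluorescence intensity read.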

[2] = target: Estrogen receptor beta (Homo sapiens) (UniProt Q92731); test: qHTS assay to identify small molecule antagonists of the estrogen receptor beta (ER-beta) signaling pathway (AID 1259378; active = well fitted inhibition curve with a large enough effect in the signal ratio in the repeat runs, not every such curve was filed as active; the % refers to the signal ratio)
Outline: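 Antagonist mode: compounds added to beta-lactamase reporter HEK293T ER-beta-UAS cells stimulated with E2 (1nM final), 16 hr at 37C. LiveBLAzer B/G FRET substrate, 2 hours room temperature, fluorescence read-out.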

[3] = qHTS assay to identify small molecule agonists of the androgen receptor (AR) signaling pathway in the presence of an antagonist - cell viability counter screen (AID 1259379); note: series mostly up to about 92 µM; nearly all actives have a fitted effect of over 25% in size
Outline: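 MDA-kb2 human breast carcinoma cells (stable MMTV-luciferase, AR/GR responsive) were seeded 3,000 cells/well, pre-incubated 5 hr at 37C without CO2, then given 3.0uM nilutamide and compounds at 15 concentrations for 16 hr. Viability was read by CellTiter-Fluor fluorescence.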

[4] = qHTS assay to identify small molecule agonists of the estrogen receptor beta (ER-beta) signaling pathway - cell viability counter screen (AID 1259380); note: nearly all actives have a fitted effect of over 30% in size
Outline: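 ER-beta-UAS-bla HEK293T cells in medium with 2% charcoal-stripped FBS were preincubated 6 hr at 37C, dosed with compound in DMSO for 16 hr, then after the bla read, CellTiter-Glo was added for 30 min at room temperature; luminescence recorded.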

[5] = target: Androgen receptor (Homo sapiens) (UniProt P10275); test: qHTS assay to identify small molecule agonists of the androgen receptor (AR) signaling pathway in the presence of an antagonist (AID 1259381; calls by dose curve; note: nearly all actives have a fitted effect of over 15% in size)
Chain of Androgen receptor (Homo sapiens) (P10275 whole entry, looked up): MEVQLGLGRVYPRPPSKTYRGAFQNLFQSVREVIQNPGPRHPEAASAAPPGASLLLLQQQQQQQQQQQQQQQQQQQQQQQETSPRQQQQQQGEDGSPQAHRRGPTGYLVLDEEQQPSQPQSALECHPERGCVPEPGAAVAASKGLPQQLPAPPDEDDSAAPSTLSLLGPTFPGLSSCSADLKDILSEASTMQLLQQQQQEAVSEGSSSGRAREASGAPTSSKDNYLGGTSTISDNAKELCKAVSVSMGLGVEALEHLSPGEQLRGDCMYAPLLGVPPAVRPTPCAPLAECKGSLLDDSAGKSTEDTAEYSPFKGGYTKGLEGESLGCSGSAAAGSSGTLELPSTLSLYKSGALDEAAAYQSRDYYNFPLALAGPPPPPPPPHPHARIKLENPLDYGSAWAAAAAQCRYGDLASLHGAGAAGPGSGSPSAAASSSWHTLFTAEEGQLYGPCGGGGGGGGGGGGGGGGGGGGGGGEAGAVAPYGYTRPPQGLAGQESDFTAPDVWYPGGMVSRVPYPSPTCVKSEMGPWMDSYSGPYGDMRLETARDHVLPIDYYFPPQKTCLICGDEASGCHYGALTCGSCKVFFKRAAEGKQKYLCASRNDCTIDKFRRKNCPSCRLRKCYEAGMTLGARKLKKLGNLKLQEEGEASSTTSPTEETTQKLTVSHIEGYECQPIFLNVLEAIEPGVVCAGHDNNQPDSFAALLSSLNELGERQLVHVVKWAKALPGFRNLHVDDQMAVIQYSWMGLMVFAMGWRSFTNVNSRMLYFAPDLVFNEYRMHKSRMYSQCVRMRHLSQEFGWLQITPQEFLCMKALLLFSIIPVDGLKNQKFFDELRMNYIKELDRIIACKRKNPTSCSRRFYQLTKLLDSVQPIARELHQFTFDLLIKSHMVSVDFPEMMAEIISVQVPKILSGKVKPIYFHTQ
Outline: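 MDA-kb2 human breast carcinoma cells carrying an MMTV-luciferase reporter (AR- and GR-responsive) were treated with compounds at 15 concentrations plus 3.0uM final nilutamide for 16hr at 37C without CO2; luminescence was read after ONE-Glo addition.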

[6] = qHTS assay to identify small molecule antagonists of the estrogen receptor beta (ER-beta) signaling pathway - cell viability counter screen (AID 1259382);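 note: HEK293T cells carrying ER-beta-UAS-bla reporter stimulated with estradiol; series mostly up to about 92 µM; nearly all actives have a fitted effect of over 55% in size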
Outline: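 ER-beta-UAS-bla HEK293T cells (2,000/well, 2% charcoal-stripped FBS) were pre-incubated 6 hr at 37C, then given compound plus 1nM final 17-beta-estradiol for 16 hr. Viability was read in the same wells by CellTiter-Glo luminescence after 30 min at room temperature.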

[7] = target: Estrogen receptor (Homo sapiens) (UniProt P03372); test: qHTS assay to identify small molecule agonists of the estrogen receptor alpha (ER-alpha) signaling pathway in the presence of an antagonist (AID 1259383; calls by dose curve; note: top concentration of the series differs between compounds; nearly all actives have a fitted effect of over 15% in size)
Chain of Estrogen receptor (Homo sapiens) (P03372 whole entry, looked up): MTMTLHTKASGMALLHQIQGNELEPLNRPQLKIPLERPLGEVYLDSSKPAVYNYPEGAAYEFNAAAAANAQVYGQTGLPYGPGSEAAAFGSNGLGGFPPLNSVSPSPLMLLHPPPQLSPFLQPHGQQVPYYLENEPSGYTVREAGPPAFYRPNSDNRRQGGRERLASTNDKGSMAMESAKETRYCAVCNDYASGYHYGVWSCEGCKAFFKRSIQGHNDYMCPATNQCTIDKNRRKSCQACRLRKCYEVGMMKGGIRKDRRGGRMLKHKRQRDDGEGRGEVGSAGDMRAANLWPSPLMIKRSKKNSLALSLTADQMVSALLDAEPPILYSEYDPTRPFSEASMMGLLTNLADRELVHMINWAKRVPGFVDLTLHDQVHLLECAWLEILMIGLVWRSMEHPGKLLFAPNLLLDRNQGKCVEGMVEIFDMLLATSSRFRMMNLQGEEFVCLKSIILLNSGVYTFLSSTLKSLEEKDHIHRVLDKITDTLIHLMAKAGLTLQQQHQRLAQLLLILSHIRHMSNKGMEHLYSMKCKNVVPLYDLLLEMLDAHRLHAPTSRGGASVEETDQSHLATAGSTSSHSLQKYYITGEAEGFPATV
Outline: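 VM7Luc4E2 cells (endogenous full-length ER-alpha, 4×ERE-luciferase) were precultured 5 days in phenol red-free medium with 10% charcoal-stripped FBS, given 10.0nM ICI-182,780 (final), then treated with compounds at 15 concentrations for 22hr at 37C; luminescence read with ONE-Glo.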

[8] = qHTS assay to identify small molecule agonists or antagonists of the thyroid stimulating hormone receptor (TSHR) signaling pathway - wild type cell line counter screen (AID 1259384; calls by dose curve)
Outline: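 Counter screen in untransfected Hek293: compounds (15-point titration, triplicate) plus phosphodiesterase inhibitor Ro20-1724 added after 18 h plating; 30 min RT. Intracellular cAMP via competitive d2/cryptate immunoassay, 1 h incubation.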

[9] = target: Thyrotropin receptor (Homo sapiens) (UniProt P16473); test: qHTS assay to identify small molecule antagonists of the thyroid stimulating hormone receptor (TSHR) signaling pathway (AID 1259385; calls by dose curve; note: nearly all actives have a fitted effect of over 20% in size)
Chain of Thyrotropin receptor (Homo sapiens) (P16473 whole entry, looked up): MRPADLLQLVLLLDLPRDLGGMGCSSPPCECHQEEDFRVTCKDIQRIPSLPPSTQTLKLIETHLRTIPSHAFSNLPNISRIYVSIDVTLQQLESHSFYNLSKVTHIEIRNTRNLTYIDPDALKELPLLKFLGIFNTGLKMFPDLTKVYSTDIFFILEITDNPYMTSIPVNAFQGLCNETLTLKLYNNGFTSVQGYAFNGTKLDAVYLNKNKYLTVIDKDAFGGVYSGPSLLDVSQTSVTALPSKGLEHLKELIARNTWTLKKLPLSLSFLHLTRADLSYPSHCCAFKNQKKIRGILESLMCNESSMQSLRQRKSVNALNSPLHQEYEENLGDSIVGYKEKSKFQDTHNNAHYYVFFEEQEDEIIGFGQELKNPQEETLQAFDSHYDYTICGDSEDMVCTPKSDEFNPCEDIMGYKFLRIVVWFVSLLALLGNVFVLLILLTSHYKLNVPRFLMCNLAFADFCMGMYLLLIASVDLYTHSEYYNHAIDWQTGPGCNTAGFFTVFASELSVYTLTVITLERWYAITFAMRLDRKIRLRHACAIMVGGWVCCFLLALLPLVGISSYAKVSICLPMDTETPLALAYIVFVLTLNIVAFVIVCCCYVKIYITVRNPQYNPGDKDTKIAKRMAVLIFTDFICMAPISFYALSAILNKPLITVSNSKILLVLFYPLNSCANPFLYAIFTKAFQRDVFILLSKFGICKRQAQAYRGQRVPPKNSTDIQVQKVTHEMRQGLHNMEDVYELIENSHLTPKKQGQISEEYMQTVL
Outline: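 Antagonist mode: compound-treated TSHR-expressing HEK293 cells were stimulated with 1.5 ng/mL TSH (final) in presence of Ro20-1724 for 30 min at RT. HTRF cAMP detection after 1 h; each compound tested at 15 concentrations, triplicate.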

[10] = qHTS assay to identify small molecule agonists of the estrogen receptor alpha (ER-alpha) signaling pathway in the presence of an antagonist - cell viability counter screen (AID 1259386);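 note: series mostly up to about 92 µM; cells exposed to compounds for 22 h at 37 °C before the viability read; nearly all actives have a fitted effect of over 30% in size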
Outline: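 VM7Luc4E2 cells (endogenous full-length ER-alpha, 4×ERE-luciferase) were held 5 days in phenol red-free medium with 10% charcoal-stripped FBS, plated, then given 10.0nM ICI-182,780 and compounds at 15 concentrations for 22hr at 37C; viability read by CellTiter-Fluor fluorescence.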

[11] = target: Progesterone receptor (Homo sapiens) (UniProt P06401); test: qHTS assay to identify small molecule agonists of the progesterone receptor (PR) signaling pathway (AID 1346784; calls by dose curve; note: nearly all actives have a fitted effect of over 30% in size)
Chain of Progesterone receptor (Homo sapiens) (P06401 whole entry, looked up): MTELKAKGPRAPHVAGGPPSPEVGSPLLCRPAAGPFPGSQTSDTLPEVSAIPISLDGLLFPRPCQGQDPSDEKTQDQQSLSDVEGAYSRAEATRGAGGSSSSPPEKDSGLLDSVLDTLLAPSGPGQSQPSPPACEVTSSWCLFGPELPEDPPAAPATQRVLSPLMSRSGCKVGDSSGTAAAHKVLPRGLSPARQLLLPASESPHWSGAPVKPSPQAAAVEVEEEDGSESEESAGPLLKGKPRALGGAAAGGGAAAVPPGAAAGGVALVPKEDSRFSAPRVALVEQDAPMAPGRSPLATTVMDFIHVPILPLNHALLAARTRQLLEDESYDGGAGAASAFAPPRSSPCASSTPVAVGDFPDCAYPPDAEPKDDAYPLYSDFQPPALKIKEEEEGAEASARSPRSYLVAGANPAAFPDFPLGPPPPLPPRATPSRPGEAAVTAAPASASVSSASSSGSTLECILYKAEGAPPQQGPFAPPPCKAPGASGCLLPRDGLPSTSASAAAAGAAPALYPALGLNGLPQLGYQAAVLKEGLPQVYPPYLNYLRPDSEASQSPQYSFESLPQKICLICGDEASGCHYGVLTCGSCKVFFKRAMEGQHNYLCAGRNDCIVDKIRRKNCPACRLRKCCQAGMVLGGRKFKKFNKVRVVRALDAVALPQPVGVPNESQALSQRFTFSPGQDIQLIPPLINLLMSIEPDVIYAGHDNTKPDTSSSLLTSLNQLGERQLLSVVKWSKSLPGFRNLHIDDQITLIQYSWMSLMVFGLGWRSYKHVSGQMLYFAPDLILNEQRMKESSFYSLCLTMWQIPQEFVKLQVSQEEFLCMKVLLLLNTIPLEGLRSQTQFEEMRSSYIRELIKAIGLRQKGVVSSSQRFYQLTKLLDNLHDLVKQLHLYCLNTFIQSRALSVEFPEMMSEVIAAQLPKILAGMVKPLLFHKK
Outline: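 Beta-lactamase reporter read-out: after 16 hr compound treatment at 37C and a further 2 hr at room temperature with LiveBLAzer B/G FRET substrate, fluorescence was measured in PR-UAS-bla HEK 293T cells grown in 2% charcoal-stripped serum.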

[12] = target: Progesterone receptor (Homo sapiens) (UniProt P06401); test: qHTS assay to identify small molecule antagonists of the progesterone receptor (PR) signaling pathway (AID 1346795; active = well fitted inhibition curve with a large enough effect in the signal ratio in the repeat runs, not every such curve was filed as active; the % refers to the signal ratio)
Outline: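 Read-out is fluorescence from the LiveBLAzer B/G FRET substrate, cleaved by a UAS-controlled beta-lactamase in PR-UAS-bla HEK293T cells after 16 hr exposure to compound plus 1 nM promegestone (final), followed by 2 hr at room temperature.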

[13] = qHTS assay to identify small molecule antagonists of the progesterone receptor (PR) signaling pathway - cell viability counter screen (AID 1346798);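 note: HEK293T PR-UAS-bla cells stimulated with the agonist R5020; series mostly up to about 92 µM; nearly all actives have a fitted effect of over 50% in size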
Outline: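 HEK293T PR-UAS-bla, 2% charcoal-stripped FBS; 4 hr pre-plate; cpd + R5020, 16 h 37C; LiveBLAzer read first; then CellTiter-Glo 30 min RT, luminescence.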

[14] = qHTS assay to identify small molecule agonists of the progesterone receptor (PR) signaling pathway - cell viability counter screen (AID 1346799; calls by dose curve; note: nearly all actives have a fitted effect of over 45% in size)
Outline: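 Luminescence from CellTiter-Glo, added after the beta-lactamase FRET read in the same wells, gave cytotoxicity in PR-UAS-bla HEK293T cells treated with compounds for 16 hr at 37C.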

[15] = qHTS assay to identify small molecule antagonists of the TGF-beta/Smad signaling pathway - cell viability counter screen (AID 1346824); note: nearly all actives have a fitted effect of over 50% in size
Outline: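 Cytotoxicity counter-screen run in the same wells as the beta-lactamase Smad reporter read: CellTiter-Glo luminescence after 30 min at room temperature. HEK 293T SBE-bla cells had 5 hr compound exposure at 37 C with TGF-beta1 (0.25 ng/mL stock).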

[16] = qHTS assay to identify small molecule agonists of the TGF-beta/Smad signaling pathway - cell viability counter screen (AID 1346829); note: top concentration of the series differs between compounds; nearly all actives have a fitted effect of over 45% in size
Outline: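 Luminescence from CellTiter-Glo, read after a 30 min room-temperature incubation, gives cell viability of SBE-bla HEK 293T cells treated 5 hr with compounds at 37 C.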

[17] = qHTS assay to identify small molecule agonists of the TGF-beta/Smad signaling pathway (AID 1346859; active = well fitted activation curve with a large enough effect in the signal ratio in the repeat runs, not every such curve was filed as active; the % refers to the signal ratio; note: series mostly up to about 77 µM)
Outline: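 SBE-bla HEK 293T, 4,000 cells/well, plated o/n; cpd in DMSO, 5 hr, 37 C/5% CO2; B/G FRET substrate 2 hr RT; ex 405, em 460/530 nm.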

[18] = Human pregnane X receptor (PXR) small molecule agonists, qHTS cell viability counter screen (AID 1346977); note: nearly all actives have a fitted effect of over 50% in size
Outline: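 PXR-Luc HepG2, 2,000 cells/well, 5% charcoal-stripped FBS; 5hr settle; cpd 24hr, 37C/5% CO2; CellTiter-Fluor at 23hr, read 1hr later (fluorescence).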

[19] = target: Thyrotropin-releasing hormone receptor (Homo sapiens) (UniProt P34981); test: qHTS assay to identify small molecule antagonists of the thyrotropin-releasing hormone receptor (TRHR) signaling pathway (AID 1346877; active = well fitted inhibition curve with a large enough effect in the repeat runs, not every such curve was filed as active; note: series mostly up to about 51 µM)
Chain of Thyrotropin-releasing hormone receptor (Homo sapiens) (P34981 whole entry, looked up): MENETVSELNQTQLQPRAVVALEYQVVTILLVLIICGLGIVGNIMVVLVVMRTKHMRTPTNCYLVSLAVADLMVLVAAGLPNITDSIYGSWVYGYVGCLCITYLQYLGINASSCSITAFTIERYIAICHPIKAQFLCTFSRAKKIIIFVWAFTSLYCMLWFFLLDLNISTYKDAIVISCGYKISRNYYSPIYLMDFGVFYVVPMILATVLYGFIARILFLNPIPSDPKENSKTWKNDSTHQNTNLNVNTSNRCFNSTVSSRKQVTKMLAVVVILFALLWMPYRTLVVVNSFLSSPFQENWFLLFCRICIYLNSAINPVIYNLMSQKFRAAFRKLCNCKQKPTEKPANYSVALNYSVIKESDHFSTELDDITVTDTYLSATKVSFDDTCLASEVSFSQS
Outline: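 TRHR-expressing HEK293 cells were seeded, cultured 18 h at 37 °C, then loaded with calcium dye for 2 h. Compounds were pre-incubated 5 min at room temperature before 1 nM TRH (final) was added, and kinetic fluorescence was recorded for 3 min.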

[20] = target: Thyrotropin-releasing hormone receptor (Homo sapiens) (UniProt P34981); test: qHTS assay to identify small molecule agonists of the thyrotropin-releasing hormone receptor (TRHR) signaling pathway (AID 1346891; calls by dose curve; note: series mostly up to about 58 µM)
Outline: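 Intracellular calcium rise, read as fluorescence every second for 3 min, served as the agonist signal in dye-loaded HEK293 cells expressing TRHR; each compound ran at 15 concentrations in triplicate.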

Measured: Potency

CC(C)(C)NSc1nc2ccccc2s1
inactive: [1] | [2] | [3] | [4] | [5] | [6] | [7] | [8] | [9] | [10] | [11] | [12] | [13] | [14] | [15] | [16] | [17] | [18]

COC(C)=O
inactive: [1] | [2] | [3] | [4] | [6] | [7] | [10] | [11] | [12] | [13] | [14] | [15] | [16] | [18]

C=Cc1ccccc1C=C
inactive: [1] | [2] | [3] | [4] | [6] | [7] | [8] | [9] | [10] | [11] | [12] | [13] | [14] | [15] | [16] | [17] | [19] | [20] | [18]

COc1ccc(NC(=O)CC(C)=O)cc1
inactive: [1] | [2] | [3] | [4] | [8] | [9] | [10] | [11] | [12] | [13] | [14] | [15] | [16] | [17] | [19] | [20]

C=C(C)c1cccc(C(=C)C)c1
inactive: [1] | [2] | [3] | [4] | [6] | [7] | [8] | [9] | [10] | [11] | [12] | [13] | [14] | [15] | [16] | [17] | [19] | [20] | [18]

Cc1c(C)c2c(c(C)c1O)CC[C@@](C)(CCC[C@H](C)CCC[C@H](C)CCCC(C)C)O2
inactive: [1] | [2] | [3] | [6] | [7] | [8] | [9] | [10] | [11] | [12] | [13] | [14] | [15] | [16] | [17] | [19] | [20]

O=C(O)[C@H](O)[C@@H](O)[C@H](O[C@@H]1O[C@H](CO)[C@H](O)[C@H](O)[C@H]1O)[C@H](O)CO
inactive: [1] | [2] | [3] | [4] | [6] | [7] | [8] | [9] | [10] | [13] | [14] | [15] | [16] | [17] | [19] | [20] | [18]
